Several values for one entry are separate records, joined by “and”; a condition that tells them apart may be missing. Equal values may be shown once. The panel holds about 83,000 compounds, 20% with a hit somewhere; the sample as a whole holds those more often.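 Method: cells in 96-well plates; compound added at one concentration; 48 h incubation; percent growth measured; values under 10 scored active.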 Unmarked numbers belong to inactive results. Activity calls are given as the source filed them.
Each molecule was assayed on LOX IMVI melanoma (assay: NCI-60 one-dose screen, 48 h (100 = growth as untreated, 0 = no growth, -100 = all killed)). Conditions: 10 µM unless noted.
Procedure: Growth inhibition of the LOX IMVI human tumor cell line is measured as a screen for anti-cancer activity. Cells are grown in 96 well plates and exposed to the test compound for 48 hours. Compounds are tested at a single concentration, which is 10^-5 M for most compounds. The reported endpoint is percent growth (GI% or GIPRCNT), where numbers from 0 - 100% represent growth inhibition, and numbers from -100% - 0 represent cell death. For example, a value of 40 represents 60% growth inhibition. A value of 0 means no net growth occurred over the course of the experiment. A value of -40 indicates 40% of cells at the beginning of the experiment died by the end of the experiment. A value of -100 means all cells are dead at the end of the experiment.
NCI-60 Human Tumor Cell Lines Screen was performed using the standard one-dose NCI protocol, which is described in more detail at https://dtp.cancer.gov/discovery_development/nci-60/default.htm.
Compounds with GIPRCNT values below 10 were considered active. Activity score was based on GIPRCNT using the following formula: […]
Score is 0 for GIPRCNT values of 100 or above, 50 for GIPRCNT values of 0, and 100 for GIPRCNT values of -100.

| SMILES | growth |
| --- | --- |
| COc1ccc(-c2nc3ccccc3n2CC(=O)N=Nc2c(O)[nH]c3ccc(OC)cc23)cc1 | 56.8% |
| C/C(=N/O)c1ccc(NC(=O)CSc2nnc(-c3ccc(-c4nc5ccc(Cl)cc5[nH]4)cc3)o2)cc1 | -100% (active) |
| Nc1nn2c(-c3cc4ccccc4oc3=O)ccnc2c1N=Nc1ccccc1 | 34% |
| Cc1ccc(C2CC(c3ccc(NC(=S)Nc4ccccc4)cc3)=NN2c2ccc(S(N)(=O)=O)cc2)cc1 (stereo not given) | 14.9% |
| C/C(=N\Nc1ccc(C(=O)O)cc1)c1cnn(-c2cc(=O)[nH]c3ccc(C)cc23)c1C | 94.9% |
| CCCCC[C@@H]1C/C=C(\C)[C@@H](O)C(C)(C)C(=O)[C@@H](C)/C=C(\C)[C@@H]2C[C@H](O)C[C@](O)(CC(=O)O1)O2 | 50.9% |
| O=C(CSc1nc2c(c(=O)[nH]1)CCCC2)Nc1ccccc1C(=O)O | 101% |
| CS(=O)(=O)Nc1cncc(-c2ccc3ncnc(NCc4ccccc4)c3c2)c1 | 35.9% |
| O=C1NC(=S)/C(=C/c2cn(-c3ccccc3)nc2-c2ccccc2)S1 | 28.9% |
| O=C(CSc1nc2sc3c(c2c(=O)n1-c1ccc(Cl)cc1)CCCC3)NNC(=O)c1ccc(Br)cc1 | 52.1% |
| COc1ccc2[nH]c(O)c(N=NC(=O)c3ccc4nc(-c5ccc(Cl)cc5)[nH]c4c3)c2c1 | 24.6% |
| COc1cc(/C=N/NC(=O)c2ccc(OCc3nc4ccc(C)cc4[nH]3)cc2)cc(OC)c1OC | 40.4% |
| Nc1nnc(-c2cncc(Br)c2)c(-c2c[nH]c3ccc(Br)cc23)n1 | 43.1% |
| O=C(Nc1ccc(-c2ccc3c(c2)NC(=O)/C3=C\c2ccc[nH]2)cc1)Nc1ccc(Cl)c(C(F)(F)F)c1 | 46.9% |
| CCOc1ccc(-c2cc(-c3cc(C(C)C)c(O)cc3C)nn2-c2ccc(S(N)(=O)=O)cc2)cc1 | 17.9% |
| COc1ccc(N=Nc2c(N)nn3c(-c4ccc(F)cc4)ccnc23)cc1 | 86.8% |
| Oc1ccc(F)c(Nc2nc(SCCN3CCOCC3)nc3c2cnn3CC(Cl)c2ccc(Br)cc2)c1 (stereo not given) | -17.8% (active) |
| CCCCCCCCCc1ccc(C(=O)Nc2cc(C)ccc2C(=O)OC)cc1 | 102% |
| O=C(Nc1ccc(F)cc1)Nc1nc2ccc([N+](=O)[O-])cc2s1 | 12.5% |
| FC(F)(F)c1cc2c(Cl)ncnc2n1CCN1CCCCC1 | -88.8% (active) |

| SMILES | growth |
| --- | --- |
| COc1c2c(c(Br)c3c1C(CCc1ccccc1)N(C)CC3)OCO2 (stereo not given) | 6% (active) |
| Cc1ccc2nc(COc3ccc(C(=O)NNC(=O)Nc4ccc(Cl)c(C(F)(F)F)c4)cc3)[nH]c2c1 | 69.1% |
| NS(=O)(=O)c1cccc(Nc2nc(SCC(=O)c3ccc(F)cc3)nc3ccccc23)c1 | -44.6% (active) |
| Nc1nnc(CS(=O)(=O)c2ccccc2)s1 | 84.6% |
| CC[C@]12C=CCN3CC[C@]4(C(=C(C(=O)OC)C1)Nc1cc(OC)c([C@@H]5[C@H]6O[C@H]6[C@@]6(CC)CC(C(=O)OC)=C7Nc8cc(O)ccc8[C@@]78CCN5[C@@H]68)cc14)[C@@H]32 | -94.5% (active) |
| O=C(CSc1nc2ccccc2c(=O)[nH]1)NNC(=O)c1ccccc1Cl | 102% |
| CC(=O)Nc1cccc(-n2c(COc3ccc(I)cc3)nc3ccccc32)c1 | 85.3% and 107% |
| COC(=O)c1c(C(=O)OC)c2c3ccccc3c3ccccc3n2c1C(=O)C(F)(F)F | 87.7% |
| N#Cc1ccc(C(=O)CSc2nc3c(c(Nc4ccc(S(N)(=O)=O)cc4)n2)CCC3)cc1 | 1.66% (active) |
| O=C(Cc1c(-c2ccccc2[N+](=O)[O-])n(-c2ncnc3c2c(-c2ccccc2)c(-c2ccccc2)n3Cc2ccccc2)[nH]c1=O)c1ccc(Cl)c(Cl)c1 | 14.9% |
| COc1ccc2c(c1)C(=O)N(C)C2C1c2c(cc3c(c2OC)OCO3)CCN1C (stereo not given) | 46.7% |
| CC1(C)CC(=O)C2=C(C1)OC(N)=C(c1nc3ccccc3[nH]1)C2c1ccc(Cl)cc1 (stereo not given) | 42.9% and 107% |
| NNc1ncnc2sc3c(c12)CCN(Cc1ccccc1)C3 | 39.7% |
| Cc1nc2sccn2c1-c1nnc(SCC(C)C)o1 | 91.3% |
| CS(=O)(=O)Nc1cccc(-n2cnc3cc(-c4ccc(O)cc4)ccc32)c1 | 41.9% |
| NC(=O)c1ccc(-c2ccc3ncnc(N4CCc5cc(F)c(Cl)cc54)c3c2)cn1 | 57% |
| O=C1Nc2cc(-c3ccc(NS(=O)(=O)c4ccc(F)c(Cl)c4)cc3)ccc2/C1=C/c1ccc[nH]1 | 0.97% (active) |
| CNc1nc2ccccc2n2c(-c3ccc(O)c(O)c3)cnc12 | 5.44% (active) |
| COc1c(B(O)O)cc(F)cc1-c1nc2c(F)cc3[nH]ncc3c2c2c1CCCC2 | -16.6% (active) |
| COc1ccc(-c2nnc3c(/C=C/c4ccc(Br)cc4)nc4ccccc4n23)cc1 | -87.9% (active) |

From PubChem BioAssay (NCI)
